Screens as filed in PubChem.
Hits are enriched below; roughly 2.5% of the tested compounds scored in any of these assays.
STAT3 SMM: STAT3 binders, primary screen, biochemical, small molecule microarray, single point, set 2 | His-STAT3 binding, anti-His fluorescence | calls only | hit rate 0.2% among 17,000;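 active = compounds whose four printed spots each show fluorescence over background unusually high for their array block, chance value under 7%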
Target sequence (P40763 whole entry, looked up): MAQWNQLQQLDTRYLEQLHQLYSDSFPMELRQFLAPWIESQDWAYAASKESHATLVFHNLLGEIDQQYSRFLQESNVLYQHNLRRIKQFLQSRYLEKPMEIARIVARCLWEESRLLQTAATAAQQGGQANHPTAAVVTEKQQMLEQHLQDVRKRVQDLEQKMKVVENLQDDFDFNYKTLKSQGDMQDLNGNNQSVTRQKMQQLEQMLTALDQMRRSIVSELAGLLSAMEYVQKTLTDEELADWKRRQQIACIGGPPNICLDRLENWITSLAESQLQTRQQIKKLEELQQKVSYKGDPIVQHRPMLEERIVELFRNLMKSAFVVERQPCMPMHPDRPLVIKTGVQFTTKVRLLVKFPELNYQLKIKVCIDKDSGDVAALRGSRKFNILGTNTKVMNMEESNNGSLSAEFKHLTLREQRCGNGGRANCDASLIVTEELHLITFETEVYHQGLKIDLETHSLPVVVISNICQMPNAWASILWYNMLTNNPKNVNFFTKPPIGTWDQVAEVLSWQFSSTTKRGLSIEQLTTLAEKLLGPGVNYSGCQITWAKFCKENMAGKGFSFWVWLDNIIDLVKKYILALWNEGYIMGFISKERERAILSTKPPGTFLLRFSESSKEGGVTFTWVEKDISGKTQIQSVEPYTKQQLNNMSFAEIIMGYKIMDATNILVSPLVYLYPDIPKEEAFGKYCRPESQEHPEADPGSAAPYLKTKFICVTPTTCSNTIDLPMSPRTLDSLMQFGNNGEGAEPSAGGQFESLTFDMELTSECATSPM
p53 mut binder: binders of human mutant p53, primary screen, biochemical, small molecule microarray, anti-GST fluorescence. mutant tumor protein p53 (GST-tagged), Homo sapiens. small molecule microarray binding. calls only. hit rate 0.4% among 17,000;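 active = compounds whose four printed spots each glow above background more than chance allows, each with a p-value under 7%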
NFkB SMM: binders of NF-kB p50 subunit, primary screen, biochemical, small molecule microarray, anti-His fluorescence; hit rate 1.3% among 17,000; AID 624139, 2012; anti-His fluorescence binding; calls only;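 active = spot fluorescence over background significantly raised, with a chance value under 7% in all four replicate spots of the compound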;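 note: probe protein is his-tagged human p50 processed subunit at 1 µg/ml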
Myc binder: binders of human c-Myc, primary screen, biochemical, small molecule microarray, anti-His fluorescence | His-c-Myc binding | calls only | hit rate 1.5% among 17,000 | Myc proto-oncogene protein (Homo sapiens), P01106;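 active = spot fluorescence over background with P-value below 7% in all four replicate spots, showing protein binding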
Calls only; i = inactive; + = active, no number.

SMILES	STAT3 SMM	p53 mut binder	NFkB SMM	Myc binder
C=CCOC(=O)[C@H]1[C@@H]2C(=O)O[C@@H](c3ccccc3)[C@@H](c3ccccc3)N2[C@@H](c2ccc(OCCOC(=O)[C@@H]3C[C@@H]4C(=O)NCC(=O)N4[C@@H]3c3ccc(O)cc3)cc2)[C@]12C(=O)Nc1ccccc12	i	i	+	i
CC(C)NC(=O)Nc1ccc2c(c1)C(=O)N([C@@H](C)CO)C[C@H](C)[C@@H](CN(C)S(=O)(=O)c1ccccc1)OCCCC[C@@H](C)O2	i	i	+	+
C[C@H](CO)N1C[C@H](C)[C@@H](CN(C)CC2CCCCC2)OCCCC[C@H](C)Oc2ccc(NC(=O)Nc3cccc4ccccc34)cc2C1=O	i	i	+	i
COc1cccc2cc(C(=O)C3C(=O)C(=O)N(CCc4ccccc4)C3c3cccnc3)oc12 (stereo unspecified)	i	i	i	i
CCOc1ccccc1NC(=O)c1ccccc1N(C)S(=O)(=O)c1ccc(C)cc1	i	i	i	i
COc1ccc(S(=O)(=O)N(C)C[C@H]2Oc3ccc(NC(=O)Nc4ccc(C(F)(F)F)cc4)cc3CC(=O)N([C@H](C)CO)C[C@H]2C)cc1	i	i	i	+
O=C(Nc1sc2c(c1C(=O)NCc1ccco1)CCC2)c1sc2ccccc2c1Cl	i	i	i	+
Cc1c(CC(=O)O)c(=O)oc2c(C)c(OCC(=O)O)ccc12	i	i	i	i
CO[C@H]1/C=C\O[C@@]2(C)Oc3c(C)c(O)c4c(O)c(c(/C=N\N5CCN(C)CC5)c(O)c4c3C2=O)NC(=O)/C(C)=C\C=C/C(C)[C@H](O)[C@@H](C)[C@@H](O)[C@@H](C)[C@@H](OC(C)=O)[C@@H]1C (stereo partly specified)	i	i	+	i
C[C@@H]1CN([C@@H](C)CO)C(=O)Cc2cc(N(C)C)ccc2O[C@H]1CN(C)S(=O)(=O)c1cccs1	i	i	i	+
N#Cc1c(C(F)(F)F)cc(-c2ccc(Br)cc2)nc1SCCC(=O)O	i	i	+	+
CC(C)NC(=O)N(C)C[C@H]1OCCCC[C@H](C)Oc2ccc(NC(=O)CCC(F)(F)F)cc2C(=O)N([C@H](C)CO)C[C@@H]1C	i	i	+	+
C[C@@H]1CCCCO[C@@H](CN(C)Cc2ccc(C(=O)O)cc2)[C@H](C)CN([C@H](C)CO)C(=O)c2cc(NC(=O)Nc3ccc(C(F)(F)F)cc3)ccc2O1	i	i	+	i
COc1ccc(C2(CNC(=O)CC#N)CCCC2)cc1OC	i	i	i	i
C[C@@H]1CN([C@H](C)CO)C(=O)c2cc(NC(=O)CCC(F)(F)F)ccc2O[C@@H](C)CCCCO[C@H]1CN(C)C(=O)CCC(F)(F)F	i	i	+	+
CO[C@H]1/C=C\O[C@@]2(C)Oc3c(C)c(O)c4c(O)c(c(/C=N/N5CCN(C)CC5)c(O)c4c3C2=O)NC(=O)/C(C)=C\C=C[C@H](C)[C@H](O)[C@@H](C)[C@@H](O)[C@@H](C)[C@H](OC(C)=O)[C@@H]1C	i	i	i	i
C[C@@H]1CCCCO[C@@H](CN(C)Cc2ccc(C(=O)O)cc2)[C@@H](C)CN([C@H](C)CO)C(=O)c2cc(NC(=O)Nc3ccc(F)cc3)ccc2O1	i	i	i	i
COC(=O)c1cc(Br)ccc1NC(=O)COc1ccc(C(C)(C)C)cc1	i	i	i	+
O=C(Nc1ccccc1)C1=C[C@H](c2ccc(C(F)(F)F)cc2)C[C@H](OCCCCO)O1	i	i	i	i
Cn1c(=O)oc2cc(S(=O)(=O)NCCC(=O)O)ccc21	i	i	i	i
CC1=C(CCC2=CC(=O)OC2O)[C@@]2(C)CCC[C@]3(C)C(=O)OC(C1=O)[C@@H]32 (stereo partly specified)	i	i	i	i
COc1ccc(Cn2c3ccc(Br)cc3c3nc4ccccc4nc32)cc1OC	i	i	i	+
C[C@@H]1CCCCO[C@H](CN(C)C(=O)Nc2ccc(C(F)(F)F)cc2)[C@H](C)CN([C@H](C)CO)C(=O)c2cc(NS(C)(=O)=O)ccc2O1	i	i	i	+
O=C(NCCCN1CCCC1=O)c1cc2ccccc2oc1=O	i	i	i	i
Cn1c(SCC(=O)Nc2ccccc2)nnc1-c1ccccc1F	i	i	i	i
SMILES	STAT3 SMM	p53 mut binder	NFkB SMM	Myc binder
C[C@@H]1CN([C@@H](C)CO)C(=O)c2cc(NC(=O)Cc3ccccc3)ccc2O[C@@H](C)CCCCO[C@@H]1CN(C)C(=O)CCC(F)(F)F	i	i	i	i
CCOC(=O)c1c(NC(=S)N(C)Cc2c(C)nn(C)c2C)sc2c1CCCCCC2	i	i	i	i
COc1ccc(CO[C@H]2O[C@H](CO)[C@@H](O)[C@H](O)[C@H]2NC(C)=O)c2cc(C)oc12	i	i	i	i
Cc1cc(C(=O)CSc2nnc3sc4ccccc4n23)c(C)n1Cc1ccccc1	i	i	i	i
Cc1ccc(S(=O)(=O)N(C)C[C@H]2OCCCC[C@H](C)Oc3ccc(NC(=O)NC4CCCCC4)cc3C(=O)N([C@H](C)CO)C[C@H]2C)cc1	i	+	i	+
Cc1cc(C)nc(SC(C)C(=O)Nc2cccc3ccccc23)n1 (stereo unspecified)	i	i	i	i
Cc1nc2ccc(NC(=S)NCCCO)cc2nc1C	i	i	i	+
C[C@@H]1CCCCO[C@H](CN(C)C(=O)C2CCCCC2)[C@@H](C)CN([C@@H](C)CO)C(=O)c2cc(NC(=O)c3ccncc3)ccc2O1	i	i	+	i
Oc1ccccc1CNc1ccc2c(c1)ncn2C1CCCCC1	i	i	i	+
C[C@@H]1CCCCO[C@@H](CN(C)S(C)(=O)=O)[C@@H](C)CN([C@@H](C)CO)C(=O)c2cc(NS(=O)(=O)c3ccccc3)ccc2O1	i	i	i	i
CC1CC[C@@]2(OC1)O[C@H]1CC3C4CC=C5C[C@@H](O[C@@H]6O[C@H](CO)[C@@H](O)[C@H](O)[C@H]6O)CC[C@]5(C)C4CC[C@]3(C)[C@@]1(O)[C@@H]2C (stereo partly specified)	i	i	+	i
CN(C)CCNc1oc(COc2ccc(Br)cc2)nc1C#N	i	i	i	i
CC(C)NC(=O)Nc1ccc2c(c1)C(=O)N([C@@H](C)CO)C[C@@H](C)[C@H](CN(C)Cc1ccccc1)OCCCC[C@@H](C)O2	i	i	i	i
O=C(O)CCCC(=O)Nc1cccc(Cl)c1	i	i	i	i
CC(C)NC(=O)Nc1ccc2c(c1)C(=O)N([C@H](C)CO)C[C@H](C)[C@@H](CN(C)Cc1ccccc1)OCCCC[C@H](C)O2	i	i	+	i
C[C@H](CO)N1C[C@H](C)[C@@H](CN(C)C(=O)CCC(F)(F)F)OCCCC[C@H](C)Oc2ccc(NS(=O)(=O)c3ccc(F)cc3)cc2C1=O	i	i	+	+
C[C@@H]1CN([C@H](C)CO)C(=O)c2cc(NC(=O)c3ccncc3)ccc2O[C@@H](C)CCCCO[C@H]1CN(C)C(=O)Nc1cccc2ccccc12	i	i	+	+
C[C@@H]1CC[C@]2(C(=O)O)CC[C@]3(C(=O)O)C(=CCC4[C@@]5(C)CC[C@H](O[C@@H]6O[C@@H](C)[C@H](O[C@@H]7O[C@H](CO)[C@@H](O)[C@H](O)[C@H]7O)[C@@H](O)[C@H]6O)C(C)(C)C5CC[C@]43C)C2[C@H]1C (stereo partly specified)	i	i	i	i
CC(C)=CCN(C(=O)C#Cc1ccccc1)[C@H](CO)c1ccccc1	i	i	+	i
Cn1nc(-c2ccc(NCCN3CCOCC3)c([N+](=O)[O-])c2)c2ccccc2c1=O	i	i	i	i
COc1ccc(Cl)cc1NC(=O)CSc1n[nH]c(-c2ccccc2)n1	i	i	i	i
Cc1noc(C)c1NC(=O)Nc1ccc2c(c1)C(=O)N([C@@H](C)CO)C[C@H](C)[C@@H](CN(C)C(=O)C1CCCCC1)OCCCC[C@H](C)O2	i	i	i	+
C[C@@H]1CN([C@@H](C)CO)C(=O)c2cc(NS(=O)(=O)c3ccccc3)ccc2O[C@@H](C)CCCCO[C@@H]1CN(C)C(=O)C1CCCCC1	+	i	i	i
Cc1ccc2cc(S(=O)(=O)NCCC(=O)O)ccc2c1	i	i	i	+
CN(CCC#N)S(=O)(=O)c1cccc2nsnc12	i	i	i	i
CCOC(=O)c1ccc(NC(=O)Cn2cc(C#N)c3ccccc32)cc1	i	i	i	i
CC1OC(O[C@H]2CC[C@@]3(C)C(CC[C@]4(C)C3CC=C3C5CC(C)(C)CC[C@]5(C(=O)OC5OC(CO)C(OC6OC(CO)C(O)C(O)C6O)C(O)C5O)CC[C@]34C)C2(C)C)C(O)C(O)C1OC1OCC(O)(COC2OCC(O)C(OC3OCC(OC4OCC(O)(CO)C4O)C(O)C3O)C2O)C1O (stereo partly specified)	i	i	i	i
COc1ccc(NC(=S)NCCn2cc(Br)cn2)cc1OC	i	i	i	i
